Experimental findings from PubChem BioAssay (NCATS) are described below.

One test concerns MCC-13. Put plainly: qHTS assay to identify novel small-molecules to repurpose for Merkel cell carcinoma treatment (AID 1296009). Also: nearly all actives have a fitted effect of over 60% in size. Conditions: MCC and control cell lines, CellTiter-Glo viability, 72 h; series mostly up to 46 µM. In a few lines:
(§1)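 Luminescence from CellTiter-Glo, read 10 min after addition at room temperature, reported viability following a 72 hr, 37 degree celsius treatment with NPC or MIPE compounds in titration; values normalized to plate controls.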
(qHTS replaces the single test concentration by a dilution series.)

A further test deals with MCC-26. The description is as above. The following applies: MCC and control cell lines, CellTiter-Glo viability, 72 h; series mostly up to 46 µM. In a few lines:
as §1
(In ATP-based viability assays light output follows the ATP content of the culture.)

A further test concerns MKL-1. The test is described as above. Conditions: MCC and control cell lines, CellTiter-Glo viability, 72 h; series mostly up to 46 µM. In a few lines:
as §1

A further test deals with UISO. Described as above. The following applies: MCC and control cell lines, CellTiter-Glo viability, 72 h; series mostly up to 46 µM. In a few lines: as §1
The next test deals with WaGa. The test is described as above. Conditions: MCC and control cell lines, CellTiter-Glo viability, 72 h; series mostly up to 46 µM. In a few lines:
as §1

In the next test the test system is C33A. Put plainly: Primary qHTS to identify gynecologic anti-cancer compounds using libraries of approved drugs and bioactive compounds (AID 1345084). Also: nearly all actives have a fitted effect of over 55% in size. Also: potency is read from the fitted curve at half-maximal effect. The following applies: Gynecologic cancer cell panel viability, ATPlite luminescence, 48 h; series mostly up to 57.5 µM. In a few lines: (§2)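 48 h compound exposure at 37 C, 5% CO2; five-point qHTS. ATPlite luminescence readout of cell ATP.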

The test system of a further test is CAOV3. The test is described as above. The following applies: Gynecologic cancer cell panel viability, ATPlite luminescence, 48 h; series mostly up to 57.5 µM. In a few lines: as §2
The test system of the next test is CASKI. The test is described as above. The following applies: Gynecologic cancer cell panel viability, ATPlite luminescence, 48 h; series mostly up to 57.5 µM. In a few lines:
as §2

A further test concerns Es-2. Described as above. The following applies: Gynecologic cancer cell panel viability, ATPlite luminescence, 48 h; series mostly up to 57.5 µM. In a few lines:
as §2

The subject of a further test is HeLa. The test is described as above. Conditions: Gynecologic cancer cell panel viability, ATPlite luminescence, 48 h; series mostly up to 57.5 µM. In a few lines: as §2
Another test relates to Hek293T. The test is described as above. Conditions: Gynecologic cancer cell panel viability, ATPlite luminescence, 48 h, control line for the selectivity index; series mostly up to 57.5 µM. In a few lines: as §2
A further test concerns JEG-3. The description is as above. Conditions: Gynecologic cancer cell panel viability, ATPlite luminescence, 48 h; series mostly up to 57.5 µM. In a few lines: as §2
In another test the test system is OV90. The description is as above. Conditions: Gynecologic cancer cell panel viability, ATPlite luminescence, 48 h; series mostly up to 57.5 µM. In a few lines: as §2
For a further test, the system named is PA-1. The description is as above. The following applies: Gynecologic cancer cell panel viability, ATPlite luminescence, 48 h; series mostly up to 57.5 µM. In a few lines: as §2
A further test concerns SKOV3. The description is as above. The following applies: Gynecologic cancer cell panel viability, ATPlite luminescence, 48 h; series mostly up to 57.5 µM. In a few lines: as §2
The test system of another test is Tov-21-G. Described as above. Conditions: Gynecologic cancer cell panel viability, ATPlite luminescence, 48 h; series mostly up to 57.5 µM. In a few lines: as §2
In a further test the test system is Tov112D. The test is described as above. The following applies: Gynecologic cancer cell panel viability, ATPlite luminescence, 48 h; series mostly up to 57.5 µM. In a few lines:
as §2

Test [1] can be described thus: Drug repurposing screens with cells derived from glioblastoma tumor samples (AID 1345199). Also: nearly all actives have a fitted effect of over 40% in size. Conditions: GBM patient neurospheres viability, ATP luminescence, 48 h. In a few lines:
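Primary testing used CD133+ neurospheres from four GBM patients, seven concentrations, 48 h exposure and ATP-based viability; confirmation added three slower-growing patient lines.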

A further test deals with NIH3T3. Put plainly: qHTS assay to identify novel small-molecules to repurpose for Merkel cell carcinoma treatment (AID 1296009). Also: nearly all actives have a fitted effect of over 60% in size. Conditions: MCC and control cell lines, CellTiter-Glo viability, 72 h; at 44.8 µM (top of the series) unless noted. In a few lines:
as §1

In a further test the test system is MKL-2. Described as above. Conditions: MCC and control cell lines, CellTiter-Glo viability, 72 h; series mostly up to 46 µM. In a few lines: as §1
The mark [2] stands for this setting: at 45.9 µM (top of the series), tumour line B.
Setting [3] is: at 45.9 µM (top of the series), tumour line D.
Setting [4] is: at 46 µM (top of the series), tumour line A.

Where “and” joins values, the source holds several entries; their conditions need not be identical. Equal values may be shown once. Records with an inconclusive call do not appear. Values without a mark were called inactive. Calls of active or inactive are those of the source. Calls follow the shape of the dose curve; as a rule, active = well fitted curve in the direction sought with a large enough effect; inconclusive = small, poorly fitted or top-dose-only effect, or another doubt; inactive = no such curve, though single readings can be large; an effect the other way counts as inactive or inconclusive.
% is scaled to controls: 0 for no effect and ±100 for the full control effect.

As for `COP(=S)(OC)Oc1cc(Cl)c(Cl)cc1Cl`, the compound was called inactive with MCC-13, with CAOV3, with CASKI, in the test on Hek293T, with JEG-3 and in the test with SKOV3. The Potency result in the test on MCC-26, with MKL-1, in the test on UISO, in the test on WaGa, in the test with C33A and in the test with Es-2 was “inactive” in each case. Besides, the Potency result in the test on HeLa, in the test with OV90, in the test with PA-1, with Tov-21-G and in the test with Tov112D was “inactive” throughout. Moreover, the activity, negative = cell killing in test [1] (setting [2]) is 10.9% and 7.75%; in [1] (setting [3]), -10.8% and 1.81%; in [1] (setting [4]), -24.7% and -15.3%.

Regarding `NCCc1ccc(O)cc1`, the result in the test on MCC-13, in the test with NIH3T3, with CAOV3, in the test on CASKI, with Hek293T and in the test with JEG-3 was inactive. Besides, in the test with SKOV3, the call was inactive. The Potency result in the test with MCC-26, with MKL-1, in the test on UISO, with C33A, with Es-2 and in the test with HeLa was “inactive” throughout. In addition, the Potency entry in the test with OV90, with PA-1, in the test with Tov-21-G and with Tov112D was “inactive” in each case. For the same compound, the figures for the activity, negative = cell killing in [1] (setting [2]), in test [1] (setting [3]) and in test [1] (setting [4]) were -7.62%, 3.08% and -19.3%, respectively.

In the case of `CCCCC/C=C\C/C=C\C/C=C\C/C=C\CCCC(=O)NCC(=O)O`, the call with MCC-13, with NIH3T3, with CAOV3, with CASKI, in the test on Hek293T and in the test on JEG-3 was inactive. Moreover, the Potency result in the test on MCC-26, in the test on MKL-1, in the test with UISO, with WaGa, in the test on C33A and in the test with Es-2 was “inactive” throughout. Further, the Potency entry in the test on HeLa, in the test with OV90, with PA-1, with Tov-21-G and in the test with Tov112D was “inactive” each time. The activity, negative = cell killing in test [1] (at 4.17 µM (top of the series), tumour line A) is -24.5%; in test [1] (at 4.17 µM (top of the series), tumour line B), -4.38%; in test [1] (at 4.17 µM (top of the series), tumour line D), -5.18%.

For `C[C@]12CC[C@@H]3c4ccc(OC(=O)N(CCCl)CCCl)cc4CC[C@H]3[C@@H]1CC[C@@H]2O`, in the test on MCC-13, the compound was classed as inactive. For the same compound, the Potency result with MCC-26, with MKL-1, with MKL-2, with UISO and with WaGa was “inactive” each time. The Potency in the test with HeLa was 35.5 µM (active). Also, the figures for the activity, negative = cell killing in [1] (setting [2]), in [1] (setting [3]) and in test [1] (setting [4]) were -7.93%, -5.83% and -29.8%, respectively.

For `CC(C)C[C@H](CN)CC(=O)O`, the compound was called inactive in the test with MCC-13. Also, the Potency result in the test on MCC-26, in the test with MKL-1, in the test on MKL-2, in the test on UISO and in the test with WaGa was “inactive” in each case. In addition, the activity, negative = cell killing is 2.42% in test [1] (setting [2]), -14.3% in test [1] (setting [3]) and -19.6% in test [1] (setting [4]).

Consider `CCN(CCO)CCn1c(Cc2ccccc2)nc2c1c(=O)n(C)c(=O)n2C`, for which the call in the test with MCC-13, with CAOV3, in the test with CASKI, with Hek293T and with JEG-3 was inactive. Moreover, the Potency entry in the test with MCC-26, with MKL-1, in the test on MKL-2, in the test with UISO, with WaGa and in the test on C33A was “inactive” in each case. Also, the Potency entry in the test with Es-2, with HeLa, in the test with PA-1, with Tov-21-G and in the test on Tov112D was “inactive” in each case. For the same compound, the values for the activity, negative = cell killing in test [1] (setting [2]) and in test [1] (setting [3]) were -6.5% and -3.15%, respectively.

As for `COc1cc(CCN)cc(OC)c1OC`, the compound was classed as inactive in the test on MCC-13, in the test with CAOV3, with CASKI, in the test with Hek293T, in the test with JEG-3 and in the test on SKOV3. The Potency entry in the test on MCC-26, in the test with MKL-1, in the test with UISO, in the test on WaGa, in the test with C33A and in the test with Es-2 was “inactive” each time. Moreover, the Potency entry with HeLa, in the test with OV90, with PA-1, in the test with Tov-21-G and in the test on Tov112D was “inactive” each time. Besides, the activity, negative = cell killing was -15.3% in test [1] (at 108 µM (top of the series), tumour line B) and 5.13% in test [1] (at 108 µM (top of the series), tumour line D).
